# A selection: hits, their analogues and other compounds. The true share with any hit is near 2.1%.
# Rpn11 block: Rpn11 (human) deubiquitinase inhibition; O00487; human 26S proteasome, Ub4-pepOG fluorescence polarization; 20S core pre-blocked with epoxomicin; inhibition, % at 20 µM; actives 0.59% (n = 360,000);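 active = inhibition at 20 µM, scaled to each plate's controls, above about 33%, limit read from the data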
# TPT1 inhibitor: C. albicans TPT1 enzyme inhibition; AID 1962; actives 0.81% (n = 300,000); inhibition, % at 5 µM; recombinant caTPT1, FP RNA substrate dephosphorylation;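 active = inhibition above the mean of all tested compounds plus 3 SD, set per screening campaign, cut at about 24% in these data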;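 also: plate controls were DMSO alone for no effect and ferristatin control at 100 nM for full effect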
# HNF4A DNA FP: change in binding of human HNF4 alpha to DNA. P41235. HNF4a-FITC DNA binding, fluorescence polarization, 1 h. activity change, % at 10 µM. actives 0.3% (n = 360,000); in the data active = activity change above about 30%, passing the limit was not always enough
# Target sequence (P41235 whole entry, looked up): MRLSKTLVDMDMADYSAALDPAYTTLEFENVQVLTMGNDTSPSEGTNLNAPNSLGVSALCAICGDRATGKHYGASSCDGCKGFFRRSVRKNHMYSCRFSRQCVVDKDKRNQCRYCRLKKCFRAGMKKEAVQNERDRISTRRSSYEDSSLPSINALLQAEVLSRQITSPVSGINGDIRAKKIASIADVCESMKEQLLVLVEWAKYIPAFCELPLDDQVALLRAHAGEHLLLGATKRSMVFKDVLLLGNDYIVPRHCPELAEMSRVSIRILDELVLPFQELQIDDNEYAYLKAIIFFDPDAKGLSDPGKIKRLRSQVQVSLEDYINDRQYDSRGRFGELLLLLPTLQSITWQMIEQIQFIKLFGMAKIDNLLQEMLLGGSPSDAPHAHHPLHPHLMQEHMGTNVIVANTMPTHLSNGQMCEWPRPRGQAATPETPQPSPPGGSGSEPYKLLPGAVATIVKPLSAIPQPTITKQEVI
# Myeloid diff MLP: compounds promoting myeloid differentiation; ER-HoxA9 myeloid progenitors, lysozyme-GFP differentiation, flow cytometry; calls only at 10 µM; actives 1% (n = 360,000); AID 624256;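 active = normalized GFP-positive differentiation at or above the plate's own cutoff, the solvent-only control mean plus 3 SD; inconclusive = no clear call, values can overlap the other calls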;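 also: cells exposed to compound for four days before flow analysis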
# TPT1 inh confirm: TPT1 (C. albicans) inhibition, confirmation; inhibition, % at 5 µM; shares compounds with TPT1 inhibitor; recombinant caTPT1, fluorescence polarization, RNase T1 coupled; actives 74% (n = 2,400); AID 2149;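 active = inhibition above the primary screen limit, the mean inhibition of all tested compounds plus 3 SD, cut at about 25% in these data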
# RNase T1 counter: RNase T1 inhibition in TPT1 counter-screen | shares compounds with TPT1 inhibitor | RNase T1 cleavage, fluorescence polarization, 1536-well | inhibition, % at 5 µM | actives 83% (n = 2,400) | AID 2153;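 active = inhibition above the solvent-only control well mean plus 3 SD, limit set per screening run, cut at about 23% in these data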;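 also: plate controls were DMSO wells with enzyme for no effect and wells without RNase T1 for full effect; inhibitors block cleavage so intact labeled substrate keeps polarization high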
# Target sequence (P00651 whole entry, looked up): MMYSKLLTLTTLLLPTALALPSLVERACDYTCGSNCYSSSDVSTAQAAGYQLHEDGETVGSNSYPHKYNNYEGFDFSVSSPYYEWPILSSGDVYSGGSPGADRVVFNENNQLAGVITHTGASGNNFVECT
# Active calls of the source: *; i = inactive; ? = inconclusive; / = not tested or not shown; + = active, no number.
SMILES,Rpn11 block,TPT1 inhibitor,HNF4A DNA FP,Myeloid diff MLP,TPT1 inh confirm,RNase T1 counter
COCCNC(=O)/C(C#N)=C\c1ccc(CNS(=O)(=O)c2ccccc2)o1,-2,-1,3,i,/,/
CCN1/C(=C/c2ccc3cccc(C)c3[n+]2CC)Sc2ccccc21,75*,60*,107*,?,66*,76*
CCc1cc(=O)oc2cc(OCC(=O)NCCN3CCOCC3)c(Cl)cc12,-3,-6,0,?,/,/
Cc1c(O)ccc(-c2n[nH]c(C(=O)O)c2-c2nc3ccccc3s2)c1O,0,2,-1,i,/,/
CSc1nc(N)c(C(=O)NC2CCCCC2)s1,5,1,1,i,/,/
Cc1ccc(-n2c(O)c(/C=N/NC(=O)C3COc4ccccc4O3)c3ccccc3c2=O)cc1 (configuration not stated),12,13,5,i,/,/
COc1cccc(/C=N/NC(=O)c2oc3nc(-c4ccccc4)cc(-c4ccco4)c3c2N)c1,/,82*,39*,i,86*,97*
COc1ccccc1CN1CN(S(=O)(=O)c2ccccc2)c2nc3ccccc3nc21,-6,-2,1,i,/,/
C/C(=N\Nc1ccc([N+](=O)[O-])cc1)c1ccc(O)cc1,/,94*,51*,i,91*,100*
CCC(C)C(NC(=O)c1ccccc1)C(=O)N1CCN(C(=O)c2ccccc2)CC1 (configuration not stated),-4,/,6,i,/,/
Cc1cccc(C)c1-n1nnnc1C1(C)CCC(=O)N1CCCN1CCOCC1 (configuration not stated),/,/,3,i,/,/
Cc1ccc(N(C)S(=O)(=O)c2cccc(C(=O)N3CCN(Cc4ccccc4)CC3)c2)cc1,-10,/,1,i,/,/
O=C1Nc2ccccc2C1=Nc1ccc2[nH]c3ccccc3c2c1,28,/,5,i,/,/
O=C(/C=C/c1cn(CC(O)CN2CCOCC2)c2ccccc12)c1cccs1 (configuration not stated),/,63*,/,/,82*,88*
CCOc1ccc(-c2c(C(=O)N/N=C/c3ccsc3)nnn2-c2nonc2N)cc1,4,2,1,i,/,/
C=C(C)CSc1nc(N)c2c(C)c(C)sc2n1,-3,0,-5,i,/,/
COc1ccc(C(CNC(=O)c2ccc(S(=O)(=O)N3CC(C)CC(C)C3)cc2)N(C)C)cc1 (configuration not stated),-4,/,-1,i,/,/
COc1ccc2[nH]c3c(c2c1)CCN1C(=O)C(CC(=O)NCCN2CCOCC2)C[C@H](C(=O)N2CCOCC2)[C@@]31C (some centres not stated),-3,/,1,i,/,/
O=C(NCCc1c[nH]c2ccccc12)C(=O)NCC(c1ccco1)N1CCN(c2ccccc2F)CC1 (configuration not stated),1,51*,2,i,2,5
CCOc1ccc(NC(=O)/C(C#N)=C/c2ccc(N3CCCC3)c(C)c2)cc1,/,83*,74,+,83*,89*
COc1ccc(O)c(/C=C(\C#N)C(=O)Nc2ccccn2)c1,3,/,-2,i,/,/
O=C1C(=Cc2ccc(Br)o2)C(=O)c2ccccc21,/,26*,-73,i,26*,28*
Cc1ccc(-n2c(C)cc(/C=N/Nc3ccc([N+](=O)[O-])cn3)c2C)cc1,19,34*,3,i,35*,47*
CNC(=O)CSc1nnc(C2CC2)n1-c1ccccc1,-8,2,4,i,/,/
COc1ccc(-n2c(=S)[nH]c3cc(C(=O)NCc4ccco4)ccc3c2=O)cc1OC,-3,-3,-3,i,/,/
SMILES,Rpn11 block,TPT1 inhibitor,HNF4A DNA FP,Myeloid diff MLP,TPT1 inh confirm,RNase T1 counter
Cc1cccc(CSc2ccc(S(=O)(=O)N3CCCC3)cn2)c1,-2,/,4,i,/,/
O=C(Nc1ccc(NC(=O)c2ccc(Cl)c(S(=O)(=O)N3CCOCC3)c2)cc1)c1ccccc1,-5,-1,4,?,/,/
O=C(c1ccco1)N1CCN(C(=O)c2cn(-c3ccccc3)nc2-c2ccccc2)CC1,-5,/,3,i,/,/
COc1ccc(C(=O)N/N=C/c2sc(N3CCOCC3)nc2-c2ccccc2)cc1OC,-2,7,3,i,/,/
CN(C)c1ccc(/C=C/c2cc[n+]([O-])cc2)cc1,/,-11,/,/,/,/
Cc1ccc(NC(=O)c2cc(S(=O)(=O)N3CCOCC3)c(Br)s2)cc1,0,29*,2,i,0,3
O=c1c[n+]([O-])c2ccccc2n1OCc1ccccn1,5,26*,-6,+,9,13
COc1ccc(C)c2sc(=NC(=O)c3cccc(N4C(=O)CCC4=O)c3)n(C)c12,-1,38*,1,i,-1,5
CCCCC[C@H](C)N1C[C@@H](COCc2ccccc2)Oc2cc(N3CCC[C@H]3C(N)=O)ccc2S1(=O)=O,/,/,-4,i,/,/
O=C(NN=Cc1ccc(O)cc1)c1ccccc1NS(=O)(=O)c1cccs1,3,/,3,i,/,/
CCC(C)(C)C1CCc2[nH]nc(C(=O)O)c2C1 (configuration not stated),-9,-6,-5,i,/,/
COc1ccccc1-n1c(SCC(=O)Nc2cccc(C)c2)nc2c(c1=O)SCC2,7,1,6,+,/,/
O=C1S/C(=C/c2ccc(N3CCOCC3)o2)C(=O)N1Cc1c(F)cccc1Cl,/,139*,149,+,177*,162*
Cc1ccc(CCNC(=O)CCNS(=O)(=O)c2ccc3c(c2)c(=O)n(C)c(=O)n3C)cc1,5,-1,0,i,/,/
O=C(NCc1cccc(C(F)(F)F)c1)c1[nH]c(C(F)(F)F)nc1-c1ccccc1,12,/,3,i,/,/
COc1ccc(/C=C2\SC(c3ccc(C)cc3)=NC2=O)cc1OC,/,87*,86*,i,84*,90*
Cc1ccc(/C=C/c2ccc(N(C)C)cc2)[n+](C)c1,/,36*,89*,?,46*,56*
COc1ccccc1NS(=O)(=O)c1cc([N+](=O)[O-])ccc1N/N=C/c1sc(N2CCOCC2)nc1-c1ccccc1,/,97*,75*,+,111*,110*
Cc1cccc(N/C=C/c2onc(C)c2[N+](=O)[O-])c1,13,62*,3,i,64*,73*
CCOc1ccc(N(Cc2ccc(OC)cc2)C(=O)c2ccco2)cc1,4,-3,-3,i,/,/
CCN(CC(=O)Nc1ccc(NC(C)=O)cc1)C(=O)CCCc1c[nH]c2ccccc12,-4,/,1,i,/,/
COc1ccc(/C=C2\Oc3cc(OC(=O)N4CCOCC4)ccc3C2=O)c(OC)c1,29,111*,99*,i,44*,65*
COC(=O)c1cccc(Cn2c(Cl)c(/C=N/Nc3ccccc3C)sc2=O)c1,34,29*,14,i,35*,42*
CCOCCCNc1nc2c(C)cccn2c(=O)c1/C=C1\SC(=S)N(C(C)CC)C1=O (configuration not stated),/,135*,8,+,157*,145*
COc1cccc(-c2c(C(=O)N/N=C/c3sccc3C)nnn2-c2nonc2N)c1,0,-3,3,i,/,/
